Experimental data published in PubChem BioAssay AID1159580 (chemical genetic matrix, 2015).
Out of some 5,500 compounds screened, about 2,000 (36%) were called active. Roughly 18% stayed inconclusive and do not appear here. Rule as the data show it: active = normalized growth mostly below about 0.91 (no sharp cut-off); inconclusive = no clear call, values can overlap the other calls; inactive = mostly above about 0.92. This is one part of the list.

Experiment: chemical genetic growth profiling, strain panel (AID 1159580);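 also: tested at 20 µM; growth read once vehicle control cultures reached saturation at 30 °C; 1 = growth at the plate median or of vehicle wells; lower values mean less growth of the strain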
Conditions: growth OD

Measured: normalized growth

CCCCCC(=O)O[C@]1(C(C)=O)CCC2C3CCC4=CC(=O)CC[C@]4(C)C3CC[C@@]21C (some centres undefined)
inactive: S. cerevisiae deletion strains, locus YJR066W, strain TOR1, stronger effect = lower value 0.939 | S. cerevisiae deletion strains, locus YKL009W, strain mrt4, stronger effect = lower value 1.01 | S. cerevisiae deletion strains, locus YKL068W, stronger effect = lower value 1 | S. cerevisiae deletion strains, locus YKL085W, strain MDH1 (second series), stronger effect = lower value 1.01 | S. cerevisiae deletion strains, locus YKL085W, strain MDH1, stronger effect = lower value 1.01 | S. cerevisiae deletion strains, locus YKL160W, strain elf1, stronger effect = lower value 0.998 | S. cerevisiae deletion strains, locus YKL190W, strain CNB1, stronger effect = lower value 1.01 | S. cerevisiae deletion strains, locus YKR001C, strain vps1, stronger effect = lower value 1.01 | S. cerevisiae deletion strains, locus YKR026C, strain gcn3, stronger effect = lower value 1 | S. cerevisiae deletion strains, locus YKR091W, strain srl3, stronger effect = lower value 0.99 | S. cerevisiae deletion strains, locus YLL001W, strain dnm1, stronger effect = lower value 1 | S. cerevisiae deletion strains, locus YLL026W, stronger effect = lower value 1.01 | S. cerevisiae deletion strains, locus YLL041C, strain sdh2, stronger effect = lower value 0.99 | S. cerevisiae deletion strains, locus YLR027C, strain aat2, stronger effect = lower value 1 | S. cerevisiae deletion strains, locus YLR039C, strain RIC1, stronger effect = lower value 1.02 | S. cerevisiae deletion strains, locus YLR058C, strain SHM2, stronger effect = lower value 1.02 | S. cerevisiae deletion strains, locus YLR102C, strain apc9, stronger effect = lower value 1.01 | S. cerevisiae deletion strains, locus YLR113W, strain HOG1, stronger effect = lower value 0.988 | S. cerevisiae deletion strains, locus YLR221C, strain rsa3, stronger effect = lower value 0.999 | S. cerevisiae deletion strains, locus YLR258W, strain gsy2, stronger effect = lower value 1 | S. cerevisiae deletion strains, locus YLR262C, strain YPT6 (second series), stronger effect = lower value 1.02 | S. cerevisiae deletion strains, locus YLR262C, strain YPT6, stronger effect = lower value 1.09 | S. cerevisiae deletion strains, locus YLR268W, strain sec22, stronger effect = lower value 1.02 | S. cerevisiae deletion strains, locus YLR320W, strain mms22, stronger effect = lower value 1.01 | S. cerevisiae deletion strains, locus YLR330W, strain CHS5, stronger effect = lower value 1.01 | S. cerevisiae deletion strains, locus YLR342W, strain FKS1 (second series), stronger effect = lower value 0.997 | S. cerevisiae deletion strains, locus YLR342W, strain FKS1, stronger effect = lower value 0.996 | S. cerevisiae deletion strains, locus YLR357W, strain rsc2, stronger effect = lower value 1.01 | S. cerevisiae deletion strains, locus YLR370C, strain arc18, stronger effect = lower value 0.998 | S. cerevisiae deletion strains, locus YLR371W, strain rom2, stronger effect = lower value 1.01 | S. cerevisiae deletion strains, locus YLR384C, strain iki3, stronger effect = lower value 0.996 | S. cerevisiae deletion strains, locus YLR418C, strain cdc73, stronger effect = lower value 1.01 | S. cerevisiae deletion strains, locus YML016C, strain PPZ1, stronger effect = lower value 1 | S. cerevisiae deletion strains, locus YML032C, strain rad52, stronger effect = lower value 1.01 | S. cerevisiae deletion strains, locus YML120C, strain ndi1, stronger effect = lower value 1 | S. cerevisiae deletion strains, locus YML124C, strain tub3, stronger effect = lower value 1 | S. cerevisiae deletion strains, locus YMR058W, strain fet3, stronger effect = lower value 1.01 | S. cerevisiae deletion strains, locus YMR078C, strain ctf18, stronger effect = lower value 1.01 | S. cerevisiae deletion strains, locus YMR125W, strain sto1, stronger effect = lower value 1.01 | S. cerevisiae deletion strains, locus YMR129W, stronger effect = lower value 1 | S. cerevisiae deletion strains, locus YMR205C, strain PFK2, stronger effect = lower value 0.973 | S. cerevisiae deletion strains, locus YMR223W, strain ubp8, stronger effect = lower value 1.01 | S. cerevisiae deletion strains, locus YMR231W, strain pep5, stronger effect = lower value 1 | S. cerevisiae deletion strains, locus YMR307W, strain GAS1, stronger effect = lower value 1.1 | S. cerevisiae deletion strains, locus YNL067W, strain RPL9B, stronger effect = lower value 0.998 | S. cerevisiae deletion strains, locus YNL071W, strain lat1, stronger effect = lower value 1 | S. cerevisiae deletion strains, locus YNL128W, strain TEP1, stronger effect = lower value 1.02 | S. cerevisiae deletion strains, locus YNL183C, strain NPR1, stronger effect = lower value 0.965 | S. cerevisiae deletion strains, locus YNL209W, strain ssb2, stronger effect = lower value 1 | S. cerevisiae deletion strains, locus YNL233W, strain BNI4, stronger effect = lower value 1.03 | S. cerevisiae deletion strains, locus YNL248C, strain rpa49, stronger effect = lower value 1 | S. cerevisiae deletion strains, locus YNL250W, strain rad50, stronger effect = lower value 1.01 | S. cerevisiae deletion strains, locus YNL271C, strain bni1, stronger effect = lower value 1.02 | S. cerevisiae deletion strains, locus YNL298W, strain CLA4, stronger effect = lower value 1.02 | S. cerevisiae deletion strains, locus YNL307C, strain MCK1, stronger effect = lower value 1.01 | S. cerevisiae deletion strains, locus YNL322C, strain KRE1 (second series), stronger effect = lower value 0.999 | S. cerevisiae deletion strains, locus YNL322C, strain KRE1, stronger effect = lower value 1.01 | S. cerevisiae deletion strains, locus YNR049C, strain mso1, stronger effect = lower value 1 | S. cerevisiae deletion strains, locus YNR052C, strain pop2, stronger effect = lower value 1.02 | S. cerevisiae deletion strains, locus YOL012C, strain htz1 1.02 | S. cerevisiae deletion strains, locus YOL147C, strain pex11, stronger effect = lower value 1 | S. cerevisiae deletion strains, locus YOR001W, strain rrp6, stronger effect = lower value 1.01 | S. cerevisiae deletion strains, locus YOR061W, strain CKA2, stronger effect = lower value 1 | S. cerevisiae deletion strains, locus YOR069W, strain VPS5, stronger effect = lower value 1.01 | S. cerevisiae deletion strains, locus YOR070C, strain gyp1, stronger effect = lower value 1 | S. cerevisiae deletion strains, locus YOR080W, strain dia2, stronger effect = lower value 1 | S. cerevisiae deletion strains, locus YOR083W, strain WHI5, stronger effect = lower value 0.997 | S. cerevisiae deletion strains, locus YOR106W, strain vam3, stronger effect = lower value 1.01 | S. cerevisiae deletion strains, locus YOR136W, strain idh2, stronger effect = lower value 1.02 | S. cerevisiae deletion strains, locus YOR144C, strain elg1, stronger effect = lower value 1.01 | S. cerevisiae deletion strains, locus YOR184W, strain ser1, stronger effect = lower value 0.969 | S. cerevisiae deletion strains, locus YOR231W, strain MKK1, stronger effect = lower value 0.976 | S. cerevisiae deletion strains, locus YOR265W, strain rbl2, stronger effect = lower value 0.998 | S. cerevisiae deletion strains, locus YOR270C, strain vph1, stronger effect = lower value 1.04 | S. cerevisiae deletion strains, locus YOR290C, strain snf2, stronger effect = lower value 0.959 | S. cerevisiae deletion strains, locus YOR316C, strain cot1, stronger effect = lower value 1.01 | S. cerevisiae deletion strains, locus YPL051W, strain arl3, stronger effect = lower value 1.01 | S. cerevisiae deletion strains, locus YPL055C, strain LGE1, stronger effect = lower value 1.01 | S. cerevisiae deletion strains, locus YPL078C, strain atp4, stronger effect = lower value 1.01 | S. cerevisiae deletion strains, locus YPL106C, strain sse1, stronger effect = lower value 0.986 | S. cerevisiae deletion strains, locus YPL240C, strain hsp82, stronger effect = lower value 0.991 | S. cerevisiae deletion strains, locus YPL241C, strain CIN2, stronger effect = lower value 1 | S. cerevisiae deletion strains, locus YPL256C, strain CLN2, stronger effect = lower value 0.958 | S. cerevisiae deletion strains, locus YPR119W, strain clb2, stronger effect = lower value 1.01 | S. cerevisiae deletion strains, locus YPR141C, strain kar3, stronger effect = lower value 1.01 | S. cerevisiae deletion strains, locus YPR163C, strain tif3, stronger effect = lower value 1.01 | S. cerevisiae deletion strains, locus YPR167C, strain met16, stronger effect = lower value 1.01 | S. cerevisiae deletion strains, strain wtn01, stronger effect = lower value 1.01 | S. cerevisiae strains, strain wild type, stronger effect = lower value 1.01
